In PubChem BioAssay AID602364 (National Center for Advancing Translational Sciences (NCATS), 2012):
Records with an inconclusive call do not appear. Active and inactive are the calls of the source. Calls follow the shape of the dose curve; as a rule, active = well fitted inhibition curve with a large enough effect; inconclusive = small, poorly fitted or top-dose-only effect; inactive = flat fitted curve, though single readings scatter.

What follows are compounds tested against Luciferin 4-monooxygenase (Photinus pyralis) (UniProt P08659) (assay: FLuc inhibitory activity for the follow-up compounds in a biochemical assay with 1mM ATP). Details: purified P. pyralis luciferase, luminescence; series mostly up to 57.5 µM; activity change, negative = inhibition: at the top concentration.
Description: NCGC Assay Overview: Firefly (Photinus pyralis) luciferase is one of the most commonly used transcriptional reporters. It is considered one of the more dynamically responsive reporters - that is, responsive to changes in reporter transcription - as it requires no post-translational modifications and is enzymatically active directly after protein synthesis (Wood, 1998). With no endogenous expression in mammalian cells and without the requirement of external excitation, it offers very little background signal, thus generally providing excellent signal to background for most assays. Previous profiling work to determine the prevalence of compounds that affect FLuc enzymatic activity (PubChem AID 411) identified that ~3% of the MLSMR library (then at ~72K) inhibited FLuc. […] Of the compounds identified in this profile that inhibited FLuc, 151 compounds were selected for further analysis, in an effort to better understand their mode of inhibiting FLuc. The assay described here was to determine the activity of the compounds in a FLuc assay that contained a KM concentration of D-luciferin and a high concentration (1mM) of ATP.
NCGC Assay Protocol Summary: Reagents: 50mM Tris acetate, pH 7.5; 10mM Mg acetate; 10uM D-luciferin (Sigma #L9504); 1mM ATP; 0.01% Tween-20; 0.05% BSA; 10nM P. pyralis luciferase (Sigma #L9506) Control compounds used were two known firefly luciferase inhibitors (3-(5-(3-chlorophenyl)-1,2,4-oxadiazol-3-yl)benzoic acid and 5-(2-fluorophenyl)-3-phenyl-1,2,4-oxadiazole), and DMSO. Three microliters containing firefly luciferase substrates in buffer (final concentrations: 50mM Tris acetate, pH 7.5, 10mM Mg acetate, 0.01% Tween-20, 0.05% BSA, 10uM D-luciferin, 1mM ATP) are dispensed into each well of a Greiner white, solid-bottom 1536-well format plate using a flying reagent dispenser (FRD). These assay plates were then treated with 23nL of compound or DMSO using a Kalypsys pin tool, which allows for delivery of a 12-point intraplate titration of each compound to the assay plate (quantitative HTS), with a final compound concentrations ranging from approximately ~60uM to 0.3nM. One microliter of firefly luciferase in […] Tris-acetate buffer was then delivered by FRD to each well for a final enzyme concentration of 10nM. Luciferase activity was then measured using a ViewLux CCD imager (PerkinElmer), with an average exposure time of 2-30 seconds (2X binning, medium/high gain).

Chain of Luciferin 4-monooxygenase (Photinus pyralis) (P08659 whole entry, looked up): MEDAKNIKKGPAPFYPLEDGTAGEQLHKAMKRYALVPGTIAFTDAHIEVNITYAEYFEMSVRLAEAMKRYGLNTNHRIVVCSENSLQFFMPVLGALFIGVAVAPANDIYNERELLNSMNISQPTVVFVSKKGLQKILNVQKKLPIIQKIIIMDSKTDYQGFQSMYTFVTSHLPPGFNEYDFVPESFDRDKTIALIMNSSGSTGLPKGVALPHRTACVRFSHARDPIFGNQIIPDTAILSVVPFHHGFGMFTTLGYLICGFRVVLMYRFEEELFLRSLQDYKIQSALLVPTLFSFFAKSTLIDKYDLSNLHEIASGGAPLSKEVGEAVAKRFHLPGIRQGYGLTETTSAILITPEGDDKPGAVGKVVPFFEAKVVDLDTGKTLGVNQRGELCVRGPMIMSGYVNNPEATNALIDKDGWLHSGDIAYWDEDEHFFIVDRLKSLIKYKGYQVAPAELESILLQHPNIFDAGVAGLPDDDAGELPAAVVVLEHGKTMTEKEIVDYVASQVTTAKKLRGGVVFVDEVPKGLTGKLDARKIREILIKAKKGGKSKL

| Compound | Potency | activity change, negative = inhibition |
| --- | --- | --- |
| CN(C)c1cccc(C(=O)Nc2ccc(-c3nc4ccccc4s3)cc2)c1 | 819 nM (active) | – |
| c1ccc2sc(-c3ccc4c(c3)OCO4)nc2c1 | 91.9 nM (active) | – |
| CN=c1scc(-c2ccccc2F)n1/N=C/c1ccc[nH]1 | 58 nM (active) | – |
| CC(C)(C)NC(=O)c1ccccc1-c1nc2ccccc2s1 | – | -11.8% (inactive) |
| Nc1ccc(-c2nc3ccc(C(=O)O)cc3s2)cc1 | 65.1 nM (active) | – |
| Cc1c(NC(=O)C(C)(C)C)cccc1-c1nc2ccccc2s1 | 25900 nM (active) | – |
| Nc1ccc2nc(-c3ccccc3)sc2c1 | 36.6 nM (active) | – |
| CCCC(=O)Nc1nc2ccc(OCC)cc2s1 | 3260 nM (active) | – |
| COc1ccc(CC(=O)Nc2ccc(-c3nc4ccccc4s3)c(C)c2)cc1 | 18300 nM (active) | – |
| COc1ccc(-c2nc3ccccc3s2)cc1NC(=O)c1ccc(F)cc1 | – | -4.53% (inactive) |
| Nc1ccc(C(=O)Nc2ccccc2C(=O)O)cc1 | 14600 nM (active) | – |
| Cc1ccc(C(=O)Nc2cccc(C(=O)O)c2)cc1 | 651 nM (active) | – |
| COc1ccc2nc(NC(=O)C3CCN(S(=O)(=O)c4cccnc4)CC3)sc2c1 | – | 1.18% (inactive) |
| Nc1cccc(-c2nc3ccc(N)cc3s2)c1 | 116 nM (active) | – |
| O=C(Nc1ccccc1C(=O)O)c1cccc(NC(=O)c2ccc(Br)o2)c1 | 32600 nM (active) | – |
| O=C(Nc1ccccc1C(=O)O)c1cc(S(=O)(=O)NCc2ccccc2)ccc1Cl | – | 0.773% (inactive) |
| CCOC(=O)N1CCN(CC(=O)Nc2nc3ccc(OC)cc3s2)CC1 | – | -4.98% (inactive) |
| COc1ccc2nc(NC(=O)c3cnccn3)sc2c1 | 517 nM (active) | – |
| COc1ccccc1C(=O)Nc1ccc(C(=O)Nc2ccccc2C(=O)O)cc1 | – | -4.84% (inactive) |
| O=C(Nc1ccccc1C(=O)O)c1cccc(S(=O)(=O)N2CCCC2)c1 | 16300 nM (active) | – |

| Compound | Potency | activity change, negative = inhibition |
| --- | --- | --- |
| COc1ccc(C(=O)Nc2cccc(C(=O)O)c2)cc1S(=O)(=O)N1CCCC1 | 14600 nM (active) | – |
| Cc1ccc2nc(-c3ccc(N)cc3)sc2c1 | 23.1 nM (active) | – |
| COc1cc(OC)cc(C(=O)Nc2ccccc2-c2nc3ccccc3s2)c1 | – | 5.57% (inactive) |
| CCOc1ccc(C(=O)Nc2ccccc2C(=O)O)cc1 | 1830 nM (active) | – |
| O=C(Nc1ccc(-c2nc3ccccc3s2)cc1)C1=COCCO1 | 18.3 nM (active) | – |
| Cc1ccc2sc(-c3ccc(N)cc3)nc2c1 | 36.6 nM (active) | – |
| COc1cc(C(=O)Nc2cc(C)c(O)c(-c3nc4ccccc4s3)c2)cc(OC)c1OC | – | 2.73% (inactive) |
| CN(C)S(=O)(=O)c1ccc(C(=O)Nc2ccccc2C(=O)O)cc1 | 32600 nM (active) | – |
| Cc1ccc(S(=O)(=O)N2CCN(C(=O)c3ccccc3-c3nc4ccccc4s3)CC2)c(C)c1 | – | -5.52% (inactive) |
| COc1ccc(C(=O)Nc2ccccc2C(=O)Nc2ccc(C(=O)O)cc2)cc1 | 18300 nM (active) | – |
| Cc1c(NS(C)(=O)=O)cccc1-c1nc2ccccc2s1 | 10300 nM (active) | – |
| O=C(O)c1cccc(NC(=O)c2cccc(S(=O)(=O)N3CCc4ccccc4C3)c2)c1 | 18300 nM (active) | – |
| Nc1ccc2nc(-c3ccc(O)cc3)sc2c1 | 183 nM (active) | – |
| O=C(Nc1ccccc1C(=O)O)c1ccc(NC(=O)C2CCCCC2)cc1 | 32600 nM (active) | – |
| COc1ccc2nc(NC(=O)c3ccc(S(=O)(=O)N4CCCC(C)C4)cc3)sc2c1 (stereo not given) | – | 2.45% (inactive) |
| Cc1ccc(NS(=O)(=O)c2ccc(Cl)c(C(=O)Nc3cccc(C(=O)O)c3)c2)cc1 | – | -8.69% (inactive) |
| COc1cc(OC)cc(-c2nc3ccccc3s2)c1 | 4110 nM (active) | – |
| Nc1ccc(-c2nc3cc(N)ccc3s2)cc1 | 259 nM (active) | – |
| NC(=O)Cc1ccc2sc(-c3ccccc3)nc2c1 | 1160 nM (active) | – |
| O=C(COC(=O)c1ccccc1[N+](=O)[O-])c1ccc2c(c1)OCO2 | 4.6 nM (active) | – |
